Measurements taken from PubChem BioAssay (NCATS).
Results filed as inconclusive are left out. Activity calls are given as the source filed them. Calls come from the whole dose curve; as a rule, active = well fitted inhibition curve with a large enough effect; inconclusive = small, poorly fitted or top-dose-only effect; inactive = flat fitted curve, though single readings scatter.

molecular target: Calcium and integrin-binding protein 1 (Homo sapiens) (UniProt Q99828); assay: Primary qHTS for Identification of Calcium Integrin Binding Protein 1 (CIB1) Competitor (AID 1508620); details: CIB1-GST / FITC-alphaIIb peptide fluorescence polarization; series mostly up to 57.7 µM;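 note: GST tagged CIB1 binding a fluorescein labelled alphaIIb integrin peptide tracer; top concentration of the series differs between compounds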
Sequence (Q99828 whole entry, looked up): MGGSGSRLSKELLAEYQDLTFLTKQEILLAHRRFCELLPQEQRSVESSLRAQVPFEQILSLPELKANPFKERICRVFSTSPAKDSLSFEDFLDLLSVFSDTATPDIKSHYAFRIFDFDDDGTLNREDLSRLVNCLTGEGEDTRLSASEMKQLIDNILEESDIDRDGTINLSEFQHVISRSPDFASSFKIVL
Excerpt: Assay Provider: Ulhas P. Naik, PhD Sidney Kimmel Medical College Thomas Jefferson University, Philadelphia, PA Primary function of platelets is to maintain hemostasis. At the site of vascular injury, platelets adhere to adhesive proteins such as collagen and von Willebrand factor. Adherent platelets are activated and generate soluble platelet agonists such as thrombin, ADP and thromboxane A2. Following exposure of circulating platelets to these agonists, results in platelet shape change, granule secretion and activation of platelet integrin alphaIIb-beta3. Ligand binding to activated integrin alphaIIb-beta3 triggers outside-in signaling, leading to platelet aggregation, stabilization of platelet plug, and clot retraction. Upon atherosclerotic plaque rupture also causes platelet plug formation, which underlies a number of cardiovascular diseases such as myocardial infraction and stroke. A number of anti-platelet drugs such as aspirin, clopidogrel, prasugrel, vorapaxar, and eptifibatide are currently available to prevent the thrombotic complications. However, these anti-platelet agents have several limitations including inherent variability in individual responses, developing resistance, and serious bleeding side effects. For these reasons they are not suitable for long-term protection. Based on the experiences with current anti-platelet drugs, it appears that the most useful therapeutic approach is to intersect the secondary responses such as integrin outside-in signaling or recruitment of platelets by TxA2 and secreted ADP. Compounds, which can largely preserve the primary hemostatic function of platelets but inhibit secondary response will be most desired therapeutic agents for treatment of cardiovascular disease. CIB1 is a calcium integrin binding protein, which specifically interact with the alphaIIb subunit of integrin alphaIIb-beta3. Binding of CIB1 to alphaIIb regulates the outside-in signaling in platelets, which is needed for thrombus stabilization and thrombus growth. […] Therefore, we propose that discovery of a small molecule that can prevent the association of CIB1 and alphaIIb-beta3 will be a potential anti-platelet agent that can block the thrombus formation without undue effect on hemostasis. Reference: [1] Naik MU, Nigam A, Manrai P, et al. CIB1 deficiency results in impaired thrombosis: the potential role of CIB1 in outside-in signaling through integrin alpha IIb beta 3. J Thromb Haemost.
PROTOCOL TABLES SEQUENCE No. (1, 2, 3, etc.); […] (e.g., Cells, Incubation, Reagent, etc.); VALUE and DESCRIPTION. 1; Reagent; 3 uL; Protein or buffer (4/3x) 2; Compound; 46 nL; Control inhibitor / compound library 3; Time; 15 min; Room temperature incubation 4; Reagent; 1 uL; Fluorescent labeled peptide (4x) 5; Time; 1000 rpm; Centrifuge 6; Time; 15 min; Room temperature incubation 7; Detection; Ex 480/ Em 540; ViewLux Fluorescence Read NOTES (numbers refer to sequence above) 1; Protein Mixture: C1B1-GST (final concentrations of 1 uM). […] 3; Room temperature incubation. 4; Fluorescent Labeled Peptide: FITC-aIIb (final concentration of 100 nM). Sequence of alphaIIb peptide: Acetyl-[…]-FITC (purity is 95.83%). 5; Centrifuge 1000 rpm (164 g) for 15 seconds. 6; Room temperature incubation. 7; ViewLux Fluorescent Polization Read: excitation = 480(20) / emission = 540(25) S and P; FITC Dichroic mirror.

Row | Compound | outcome
1 | CC(=O)Nc1ccc(OC[C@](C)(O)C(=O)Nc2ccc([N+](=O)[O-])c(C(F)(F)F)c2)cc1 | inactive
2 | COc1cc([C@@H]2c3cc4c(cc3[C@@H](O)C3COC(=O)C32)OCO4)cc(OC)c1O (stereo not given in full) | inactive
3 | C[C@@]12OC(=O)[C@]1([C@@H](O)[C@@H]1C=CCCC1)NC(=O)[C@H]2CCCl | inactive
4 | CC(C)[C@]12O[C@@H]1[C@@H]1O[C@]13[C@]1(O[C@H]1C[C@@H]1C4=C(CC[C@@]13C)C(=O)OC4)[C@H]2O | inactive
5 | C[C@]12Cc3cn[nH]c3C[C@@H]1CC[C@@H]1[C@H]2CC[C@@]2(C)[C@H]1CC[C@]2(C)O | inactive
6 | C#CC1(O)CCC2C3CCC4=CC(=O)CCC4(C)C3CCC21C (stereo not given) | inactive
7 | COc1cc2cc(c1Cl)N(C)C(=O)C[C@H](OC(=O)C(C)C)[C@]1(C)O[C@H]1[C@H](C)[C@@H]1C[C@@](O)(NC(=O)O1)[C@H](OC)C=CC=C(C)C2 | inactive
8 | Nc1ccc(Cl)cc1N | inactive
9 | CCC1(CCC(C)C)C(=O)NC(=O)NC1=O | inactive
10 | C=CCC1=C(C)C(OC(=O)C2C(C=C(C)C)C2(C)C)CC1=O (stereo not given) | inactive
11 | O=[N+]([O-])c1c(Cl)c(Cl)cc(Cl)c1Cl | inactive
12 | COCC1(CO)C(=O)C2CCN1CC2 (stereo not given) | inactive
13 | O=C1CCC[C@@H]2[C@H]3CCCN4CCC[C@@H](CN12)[C@@H]34 | inactive
14 | c1ccc(CCCN2CCN(CCOC(c3ccccc3)c3ccccc3)CC2)cc1 | inactive
15 | CC[C@@H](C(N)=O)N1CCCC1=O | inactive
16 | CCOC(=O)Nc1ccc(NCc2ccc(F)cc2)cc1N | inactive
17 | O=c1[nH]c2ccc(Cl)cc2c(N[C@@H]2CN3CCC2CC3)c1-c1nc2ccccc2[nH]1 | inactive
18 | O=c1[nH]c2ccccc2n1C1CCN(Cc2ccc(-c3[nH]c4cc5ncnc5cc4nc3-c3ccccc3)cc2)CC1 | inactive
19 | S=C(NC1CCCCC1)N1CCC(c2cnc[nH]2)CC1 | inactive
20 | CCNC(=O)C[C@@H]1N=C(c2ccc(Cl)cc2)c2cc(OC)ccc2-n2c(C)nnc21 | inactive

Row | Compound | outcome
21 | C#C[C@]1(O)C=C[C@@H]2[C@@H]3CCC4=CC(=O)CC[C@@H]4[C@H]3CC[C@@]21CC | inactive
22 | CC(C)(C)C(O)C(Oc1ccc(Cl)cc1)n1cncn1 (stereo not given) | inactive
23 | COC(C)(C)CCCC(C)C/C=C/C(C)=C/C(=O)OC(C)C (stereo not given) | inactive
24 | CC(C)NCC(O)c1ccc([N+](=O)[O-])cc1 (stereo not given) | inactive
25 | CCOCCOC(C)=O | inactive
26 | CO[C@H]1CCC(O[C@H]2C[C@H]([C@]3(C)CC[C@]4(C[C@H](O)[C@@H](C)[C@@H]([C@@H](C)C=C(C)C(=O)[C@H](C)C[C@H](C)C(=O)O)O4)O3)O[C@]3(O[C@@H]([C@H]4O[C@@](O)(CO)[C@H](C)C[C@H]4C)C[C@H]3C)[C@H]2C)O[C@H]1C (stereo not given in full) | inactive
27 | CC(Cc1ccc(O)cc1)NCC(O)c1cc(O)cc(O)c1 (stereo not given) | inactive
28 | CCC(=O)O[C@@H]1C=C2CCC3C(CCC4(C)C3CC[C@@H]4OC(=O)CC)C2CC1 (stereo not given in full) | inactive
29 | CCCCCC[C@H]1C(=O)O[C@H](C)[C@H](NC(=O)c2cccc(NC=O)c2O)C(=O)O[C@@H](C)[C@@H]1OC(=O)CC(C)C | inactive
30 | O=S(=O)(c1ccc(Cl)cc1)c1ccc(Cl)cc1 | inactive
31 | C[C@]12CC[C@H](O)CC1=CC[C@H]1[C@H]3CCC(=O)[C@@]3(C)CC[C@@H]12 | inactive
32 | O=C1C=CC[C@@H]2[C@H]3CCCN4CCC[C@@H](CN12)[C@@H]34 | inactive
33 | CN[C@@H]1Cc2cccc3[nH]c(=O)n(c23)C1 | inactive
34 | COC1=CC(C)=C[C@@H](C)[C@@H](O)[C@@H](C)CC(C)=CC=C[C@H](OC)[C@H]([C@@H](C)[C@@H](O)[C@H](C)[C@@]2(O)C[C@@H](O)[C@H](C)[C@@H](C(C)C)O2)OC1=O | inactive
35 | c1cc2c(cc1[C@H]1OC[C@H]3[C@H]1CO[C@H]3c1ccc3c(c1)OCO3)OCO2 | inactive
36 | Cc1c(C(=O)Nc2cccc(C(F)(F)F)c2)cc(-c2ccccc2)n1CCCN1CCOCC1 | inactive
37 | Cc1nc(-c2ccc(-c3ccc(C(=O)N4CCc5cc6c(cc54)C4(CCN(C)CC4)CO6)cc3)c(C)c2)no1 | inactive
38 | Cc1ccccc1-n1c(Cn2ncc3c(N)ncnc32)nc2cccc(C)c2c1=O | inactive
39 | CCOP(=O)(OCC)C(C)NC(=O)N(CCCl)N=O (stereo not given) | inactive
40 | CN1[C@H]2CC(O)C[C@H]1[C@H]1O[C@H]12 (stereo not given in full) | inactive
